# The panel holds about 83,000 compounds, 20% with a hit somewhere; the sample as a whole holds those more often.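 Percent growth is the endpoint: 0 to 100 indicates growth inhibition (40 means 60% inhibition), 0 means no net growth, and negative values indicate cell death.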 Values without a mark were called inactive. The source made the active and inactive calls. How the source made its calls: active means growth percent below 10; inactive means the rest.
# Assays:
# Test in all cases: NCI-60 one-dose screen, 48 h (100 = growth as untreated, 0 = no growth, -100 = all killed)
# Settings in all cases: 10 µM
# [1] = system: T-47D breast
# [2] = system: BT-549 breast
# [3] = system: MDA-MB-435 melanoma
# [4] = system: SW-620 colon
# [5] = system: MCF7 breast
# [6] = system: HCT-116 colon
# [7] = system: HCC-2998 colon
# [8] = system: KM12 colon
# [9] = system: MDA-MB-468 breast
SMILES,growth [1],growth [2],growth [3],growth [4],growth [5],growth [6],growth [7],growth [8],growth [9]
O=C1NC(=NC23CC4CC(CC(C4)C2)C3)N/C1=C\c1ccc2ncccc2n1,-9.66% (active),-81.3% (active),-11.4% (active),2.73% (active),-19.4% (active),17.9%,3.26% (active),-0.698% (active),-63% (active)
O=c1[nH][nH]c(Nc2ccccc2)c1N=Nc1ccc(F)cc1,36.4%,65.3%,99.4%,109%,13.9%,87%,92.6%,55.3%,27.8%
COc1ccc2[nH]c(O)c(N=NC(=O)COc3ccc(NC(=O)Nc4ccc(Cl)cc4)cc3)c2c1,83.8%,76%,-52% (active),4.49% (active),1.75% (active),-33.8% (active),-14.3% (active),4.25% (active),-52.3% (active)
O=c1[nH]c2ccc(Cl)cc2cc1CSc1ccc(Nc2nccc(-c3ccc4ccccc4c3)n2)cc1,100%,83.4%,84.7%,17.6%,29.2%,55%,79.6%,53%,15.2%
CCCCCc1ccc(S(=O)(=O)Nc2cc(-c3csc(N(C)C(C)=O)n3)ccc2N2CCN(C)CC2)cc1,-33.4% (active),48.6%,25.4%,8.57% (active),4.08% (active),-84.7% (active),20.8%,46.3%,14.1%
CC(C)CCSc1nc(NC2CC2)c(C#N)c(-c2ccc(C(C)C)cc2)n1,100%,100%,112%,114%,97.9%,108%,115%,107%,106%
COc1ccc(-c2nc(S(=O)(=O)c3ccccc3)c(S(C)(=O)=O)o2)cc1,-64.5% (active),3.82% (active),-60.2% (active),-25.3% (active),-57.5% (active),0.823% (active),-26.8% (active),66%,-88.1% (active)
CCCCSc1nc(Nc2ccc(/C(C)=N/NC(N)=S)cc2)c(C#N)c(-c2ccc(OC)cc2)n1,67.2%,42.9%,59.3%,97.2%,49.2%,38.2%,94.5%,79.3%,87.7%
COc1ccc(CN2[C@@H](C(=O)NCc3ccc(C(=O)NO)cc3)Cc3c([nH]c4ccccc34)[C@@H]2C)cc1,13.9%,43.6%,-36.4% (active),-31.3% (active),15.8%,9.97% (active),14.6%,20.4%,7.58% (active)
O/N=C(\CSc1nnc(-c2c[nH]c3ccccc23)n1-c1ccccc1)c1ccc(Br)cc1,5.96% (active),-72.7% (active),-100% (active),-86.3% (active),-42.5% (active),-36.3% (active),-66.5% (active),2.11% (active),-94.5% (active)
Nc1cc(-c2cccc(C(=O)NCc3ccc4c(c3)OCO4)c2)ccn1,77.4%,96.8%,102%,110%,86.5%,95.1%,103%,106%,88.1%
CN1C(=O)N(C)C2SC(N/N=C/C=C/c3ccccc3)=NC21 (stereo not drawn),61.8%,64.1%,-19.6% (active),63.9%,27.6%,71.6%,85.3%,58%,-4.12% (active)
CC(C)C(=O)Nc1ccc(C(=O)NC(=S)Nc2ccc(C(=O)O)cc2)cc1,98.9%,79.5%,102%,107%,99.9%,104%,110%,106%,96%
CN1CCN(Cc2ccc(NC(=O)c3cncc(C#Cc4cnc5ccc(N[C@@H]6CCOC6)nn45)c3)cc2C(F)(F)F)CC1,-63.2% (active),-71.3% (active),-87.6% (active),-41.9% (active),-88.1% (active),-63.9% (active),-99.7% (active),-90.7% (active),-96.2% (active)
CO[C@@H]1CSS[C@H]1Cn1nc(-c2ccc(Oc3ccccc3)cc2)c2c(N)ncnc21,17.8%,63.8%,17.3%,96.7%,30.7%,31.7%,91.6%,60%,11.6%
Cc1ccc2nc(COc3ccc(C(=O)NNC(=S)NC(=O)c4ccccc4)cc3)[nH]c2c1,60.5%,81.8%,64.3%,39.5%,30.6%,38.5%,66.1%,49.4%,55.6%
CC(C)C1=C[C@@]23CC[C@@H]4[C@](C)(CCC[C@]4(C)C(=O)NCc4ccccc4)[C@H]2C[C@@H]1[C@H]1C(=O)OC(=O)[C@H]13,56%,69.6%,49.6%,54.2%,13.2%,23.1%,53.8%,24.9%,41.5%
CCOC(=O)C(Cc1ccccc1)N1C(=O)/C(=C/N2N=C(c3ccc(OC)cc3)CC2c2ccc3ccccc3c2)SC1=S (stereo not drawn),14.6%,-6.78% (active),16.3%,13.4%,0.163% (active),7.1% (active),-92% (active),9.78% (active),-34.1% (active)
Clc1cccc(N/N=C/c2c[nH]c3ccccc23)n1,27.4%,3.11% (active),19.8%,52.1%,11.2%,23.4%,30.2%,9.99% (active),-10.1% (active)
O=C(CSc1nnc(-c2ccc3nc(-c4ccc(Cl)cc4)[nH]c3c2)o1)Nc1ccc(Cl)cc1,28%,-65.1% (active),-65.8% (active),-69.9% (active),-72.7% (active),-48.9% (active),18.5%,-12.8% (active),-48.4% (active)
O=C(NCCCCCCCCCC[P+](c1ccccc1)(c1ccccc1)c1ccccc1)c1ccc(-n2nc(-c3ccccc3O)nc2-c2ccccc2O)cc1,-51.9% (active),-87.4% (active),-81.3% (active),-60.9% (active),-87% (active),-79.4% (active),-99.5% (active),-27.1% (active),-87.7% (active)
Cc1ccc(C(=O)NCCCNc2nc(Nc3ccc(N4CCN(C)CC4)cc3)nc3ccsc23)cc1,4.51% (active),65.4%,43.9%,31.6%,16.6%,9.28% (active),43.7%,,45.4%
CN1CCN(c2ccc(C(=O)/C=C/c3ccc(C#N)cc3)cc2)CC1,87.4%,91.1%,28.1%,35.5%,6.57% (active),18%,47%,,26.5%
Cc1ccc(C(=O)Nc2ccc(-n3c(C)nc4c(cnn4-c4ccccc4)c3=O)cc2)cc1,34.6%,59.2%,70.5%,86.2%,47.8%,51.5%,88.4%,,21.1%
C=C1CCC2C3(C)COC(c4ccccc4F)OC3CCC2(C)C1C/C=C1/C(=O)OCC1O (stereo not drawn),-50.4% (active),-82.1% (active),4.59% (active),-68.5% (active),-26.5% (active),-67.8% (active),-73.5% (active),,-22.6% (active)
CN(C)c1ccc(/C=C/c2nc3ccccc3c(=O)n2CC(=O)Nc2ccc(Cl)cc2)cc1,75.1%,26.6%,68.8%,61.9%,27.9%,56.8%,68%,,31.3%
COc1ccc(C(=O)/C=C/c2cc(F)cc(C(F)(F)F)c2)cc1S(N)(=O)=O,6.93% (active),-73% (active),-56.2% (active),-90.6% (active),-90.6% (active),-55% (active),-89.6% (active),,-93.2% (active)
Nc1nc(Nc2ccccc2)nn1Cc1c(Cl)cccc1Cl,15%,23.6%,48.4%,56.3%,16%,22.4%,15.2%,,5.3% (active)
CN1CCN(c2ccc(Nc3nc(NCCCNC(=O)c4ccc(Cl)cc4)c4sccc4n3)cc2)CC1,41.9%,80.1%,86.2%,93%,49.1%,15.1%,91.3%,,68.3%

# Reference: PubChem BioAssay (NCI)
